# Results taken from the supplement of paper PMC10811239.
# How the values were obtained:
# [1] = system: LEGO organoid PTCC (PTEN-/-; TP53-/-; CDKN2A-/-; CDKN2B-/-); test: bioluminescence (viable cell) signal fold change after vs before treatment, normalised to DMSO (ratio); higher = more tumour cell growth / less inhibition; details: 10 µM; treatment time 6 days
# Description: (§1)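 Luc2-labelled iPSC-derived glioblastoma-like organoids (LEGOs, genotypes PT = PTEN-/-;TP53-/-, PTCC = plus CDKN2A/B-/-, PTN = plus NF1-/-) were treated with 10 uM drug for 6 days (applied every other day) at 37 C. Bioluminescence imaging was done before treatment and 2 days after the last dose. BLI signals were normalised to the DMSO control on the same day and then to the pre-treatment signal (N=3).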
# [2] = system: LEGO organoid PTN (PTEN-/-; TP53-/-; NF1-/-); test: as above; details: 10 µM; treatment time 6 days
# Description: as §1
Compound,bioluminescence [1],bioluminescence [2]
COc1ccccc1Oc1c(NS(=O)(=O)c2ccc(C(C)(C)C)cc2)nc(-c2ncccn2)nc1OCCO [Bosentan],1.68,1.28
CC1COc2c(N3CCN(C)CC3)c(F)cc3c(=O)c(C(=O)O)cn1c23 (stereo not drawn) [Ofloxacin],2.88,1.19
CC[C@]1(O)C[C@H]2C[N@](CCc3c([nH]c4ccccc34)[C@@](C(=O)OC)(c3cc4c(cc3OC)N(C=O)[C@H]3[C@@](O)(C(=O)OC)[C@H](OC(C)=O)[C@]5(CC)C=CCN6CC[C@]43[C@@H]65)C2)C1.O=S(=O)(O)O [Vincristine sulfate],2.47,0.8
CCCC(CCC)C(=O)[O-].[Na+] [Valproic acid sodium salt],1.23,2.43
CCCCOc1ccc(C(=O)CCN2CCCCC2)cc1.Cl [Dyclonine hydrochloride],1.03,1.13
CCCN(CCc1cccs1)[C@H]1CCc2c(O)cccc2C1 [Rotigotine],2.02,1.77
COc1ccc(CNc2nc(N3CCC[C@H]3CO)ncc2C(=O)NCc2ncccn2)cc1Cl [Avanafil],0.873,1.11
CC1=C(CC(=O)O)c2cc(F)ccc2/C1=C\c1ccc(S(C)=O)cc1 (stereo not drawn) [Sulindac],1.38,1.47
CN(C)C(=N)NC(=N)N.Cl [Metformin hydrochloride],1.27,1.35
CS(=O)(=O)CCNCc1ccc(-c2ccc3ncnc(Nc4ccc(OCc5cccc(F)c5)c(Cl)c4)c3c2)o1 [Lapatinib],0.878,1.93
COc1c(N2CCNC(C)C2)c(F)cc2c(=O)c(C(=O)O)cn(C3CC3)c12 (stereo not drawn) [Gatifloxacin],0.933,4.79
Cc1ccccc1C(OCCN(C)C)c1ccccc1.Cl (stereo not drawn) [Orphenadrine hydrochloride],1.18,1.59
O=C([O-])CCCc1ccccc1.[Na+] [Sodium Phenylbutyrate],0.911,3.02
CC1=C(/C=C/C(C)=C/C=C/C(C)=C/C(=O)O)C(C)(C)CCC1 [Tretinoin],0.531,1.41
C/C(O)=C(\C#N)C(=O)Nc1ccc(C(F)(F)F)cc1 [Teriflunomide],0.469,2.32
C[C@@H](O[C@H]1OCCN(Cc2nc(=O)[nH][nH]2)[C@H]1c1ccc(F)cc1)c1cc(C(F)(F)F)cc(C(F)(F)F)c1 [Aprepitant],0.644,1.21
Nc1ccn([C@@H]2O[C@H](CO)[C@@H](O)[C@@H]2O)c(=O)n1 [Cytarabine],1.15,0.51
CCC1(C)CC(=O)NC1=O (stereo not drawn) [Ethosuximide],0.668,0.778
CCCCCCCCCC(=O)OCCN1CCN(CCCN2c3ccccc3Sc3ccc(C(F)(F)F)cc32)CC1 [Fluphenazine decanoate],2.63,0.964
C#CCN[C@@H]1CCc2ccccc21.CS(=O)(=O)O [Rasagiline Mesylate],2.02,1.25

Compound,bioluminescence [1],bioluminescence [2]
CC(CN(C)C)CN1c2ccccc2CCc2ccccc21.O=C(O)/C=C\C(=O)O (stereo not drawn) [Trimipramine maleate],0.61,1.58
Cl.CNCC\C=C1\c2ccccc2CCc2ccccc12 [Nortriptyline hydrochloride],0.717,0.835
C=CC(=O)Nc1cc(Nc2nccc(-c3cn(C)c4ccccc34)n2)c(OC)cc1N(C)CCN(C)C [Osimertinib],0.0861,0.0227
Cc1cc(C)cc(OCC2CNC(=O)O2)c1 (stereo not drawn) [Metaxalone],1.35,1.62
Nc1nc(NC2CC2)c2ncn([C@H]3C=C[C@@H](CO)C3)c2n1.Nc1nc(NC2CC2)c2ncn([C@H]3C=C[C@@H](CO)C3)c2n1.O=S(=O)(O)O [Abacavir sulfate],1.28,1.95
C=C/C=C/C[C@@H](C)[C@@H](O)[C@H]1C(=O)N[C@@H](CC)C(=O)N(C)CC(=O)N(C)[C@@H](CC(C)C)C(=O)N[C@@H](C(C)C)C(=O)N(C)[C@@H](CC(C)C)C(=O)N[C@@H](C)C(=O)N[C@H](C)C(=O)N(C)[C@@H](CC(C)C)C(=O)N(C)[C@@H](CC(C)C)C(=O)N(C)[C@@H](C(C)C)C(=O)N1C [Voclosporin],0.723,0.446
NC(=O)N1c2ccccc2C=Cc2ccccc21 [Carbamazepine],0.95,1.42
COc1cc2ncnc(Nc3ccc(F)c(Cl)c3)c2cc1NC(=O)/C=C/CN1CCCCC1 [Dacomitinib],0.0502,0
NCC[C@H](O)C(=O)N[C@@H]1C[C@H](N)[C@@H](O[C@H]2O[C@H](CN)[C@@H](O)[C@H](O)[C@H]2O)[C@H](O)[C@H]1O[C@H]1O[C@H](CO)[C@@H](O)[C@H](N)[C@H]1O.O=S(=O)(O)O.O=S(=O)(O)O [Amikacin disulfate],1.21,0.614
CCCCC1C(=O)N(c2ccccc2)N(c2ccccc2)C1=O [Phenylbutazone],1.76,2.68
C[C@]12C=CC(=O)C=C1CC[C@@H]1[C@@H]2[C@@H](O)C[C@@]2(C)[C@H]1CC[C@]2(O)C(=O)CO [Prednisolone],1.29,1.71
N[C@@H](CC(=O)O)C(=O)O [L-Aspartic acid],1.1,0.451
NS(=O)(=O)Cc1noc2ccccc12 [Zonisamide],1.19,1.19
Cc1cnc(NC(=O)C2=C(O)c3ccccc3S(=O)(=O)N2C)s1 [Meloxicam],1.15,3.3
CCN(CC)CC(=O)Nc1c(C)cccc1C [Xylocaine],1.13,1.22
CCCC(CCC)C(=O)O.CCCC(CCC)C(=O)[O-].[Na+] [Divalproex Sodium],0.404,0.401
CCc1c2c(nc3ccc(OC(=O)N4CCC(N5CCCCC5)CC4)cc13)-c1cc3c(c(=O)n1C2)COC(=O)[C@]3(O)CC.Cl.O.O.O [Irinotecan hydrochloride trihydrate],0.793,1.15
CCC(C)n1ncn(-c2ccc(N3CCN(c4ccc(OC[C@H]5CO[C@](Cn6cncn6)(c6ccc(Cl)cc6Cl)O5)cc4)CC3)cc2)c1=O (stereo partly drawn) [Itraconazole],0.596,1.31
CCCCN1CCCCC1C(=O)Nc1c(C)cccc1C.Cl (stereo not drawn) [Bupivacaine hydrochloride],1.22,0.809
COC(c1ccccc1)(c1ccccc1)[C@H](Oc1nc(C)cc(C)n1)C(=O)O [Ambrisentan],1.39,1.08

Compound,bioluminescence [1],bioluminescence [2]
Cc1ccc(Nc2nccc(N(C)c3ccc4c(C)n(C)nc4c3)n2)cc1S(N)(=O)=O.Cl [Pazopanib HCl],1.41,1.02
Cc1ncc([N+](=O)[O-])n1CCO [Metronidazole],0.966,1.56
CCCCCCCCCCC[C@@H](C[C@@H]1OC(=O)[C@H]1CCCCCC)OC(=O)[C@H](CC(C)C)NC=O [Orlistat],0.925,1.32
Cl.N=C1CCCN1Cc1[nH]c(=O)[nH]c(=O)c1Cl [Tipiracil hydrochloride],1.21,0.848
COCCCC/C(=N\OCCN)c1ccc(C(F)(F)F)cc1.O=C(O)/C=C\C(=O)O [Fluvoxamine maleate],0.792,1.47
C[C@@H]1COCCN1c1cc(C2([S@](C)(=N)=O)CC2)nc(-c2ccnc3[nH]ccc23)n1 [Ceralasertib],1.4,0.823
CCc1c(C)[nH]c2c1C(=O)C(CN1CCOCC1)CC2.Cl (stereo not drawn) [Molindone hydrochloride],1.39,1.2
C[C@]12CCC3=C4CCC(=O)C=C4CC[C@H]3[C@@H]1CC[C@@]2(O)CC#N [Dienogest],3.61,0.658
CN1CC(=O)N2[C@H](c3ccc4c(c3)OCO4)c3[nH]c4ccccc4c3C[C@@H]2C1=O [Tadalafil],1.47,0.562
CN(Cc1cnc2nc(N)nc(N)c2n1)c1ccc(C(=O)N[C@@H](CCC(=O)O)C(=O)O)cc1 [Methotrexate],1.34,0.813
CSc1ccc2c(c1)N(CCC1CCCCN1C)c1ccccc1S2.Cl (stereo not drawn) [Thioridazine hydrochloride],0.704,1.56
CN(C)CCc1c[nH]c2ccc(CS(=O)(=O)N3CCCC3)cc12.O=C(O)CC(O)C(=O)O [Almotriptan Malate],0.868,0.959
CO/N=C(\C(=O)N[C@@H]1C(=O)N2C(C(=O)[O-])=C(COC(C)=O)CS[C@H]12)c1csc(N)n1.[Na+] [Cefotaxime sodium],1.45,0.707
CN[C@H]1CC[C@@H](c2ccc(Cl)c(Cl)c2)c2ccccc21.Cl [Sertraline hydrochloride],0.888,1.32
CCc1cccc2c3c([nH]c12)C(CC)(CC(=O)O)OCC3 (stereo not drawn) [Etodolac],0.917,1.19
CCc1cc(/C(C)=N/OCc2ccc(C3CCCCC3)c(C(F)(F)F)c2)ccc1CN1CC(C(=O)O)C1 [Siponimod],2.91,0.811
CCCNS(=O)(=O)Nc1ncnc(OCCOc2ncc(Br)cn2)c1-c1ccc(Br)cc1 [Macitentan],0.835,0.938
C/C=C(/C)C(=O)O[C@H]1C(C)=C[C@]23C(=O)[C@@H](C=C(CO)[C@@H](O)[C@]12O)[C@H]1[C@@H](C[C@H]3C)C1(C)C [Ingenol Mebutate],1.37,2.33
CN(C)CCc1c[nH]c2ccc(Cn3cncn3)cc12.O=C(O)c1ccccc1 [Rizatriptan benzoate],1.84,0.666
